# Screening results: PubChem BioAssay, The Scripps Research Institute Molecular Screening Center
# Most compounds without a hit are left out; they make up all but 2.8% or so of the library.
# Fam108B inh: counter-screen for RBBP9 inhibitors: inhibitors of mouse Fam108B. AID 1947. 0.33% of 300,000 active. recombinant Fam108B, FP-Rh probe fluorescence polarization. inhibition, % at 9.51 µM;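 active means inhibition above the screen mean inhibition plus 3 SD, computed separately per campaign, cut at about 18% in these data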;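 further: inhibitors lower polarization as less probe binds the enzyme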
# PME-1 inh: PME-1 (human) inhibition; Q9Y570; recombinant PME-1, FP-Rh probe fluorescence polarization; inhibition, % at 5.9 µM; 0.53% of 320,000 active; AID 2130;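 active means inhibition above the campaign mean of all compounds plus 3 SD, cut at about 26% in these data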;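 further: competitive labeling of PME-1 active site by serine hydrolase directed probe; 0% = PME-1 with DMSO and 100% = wells lacking PME-1 enzyme; inhibitors block probe labeling so polarization falls and inhibition rises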
# PAFAH1B2 inh: inhibitors of human PAFAH1B2 | 1.2% of 340,000 active | AID 492953 | inhibition, % at 3.39 µM | P68402 | recombinant PAFAH1B2, FP-rhodamine activity probe, fluorescence polarization;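 active means inhibition above the mean of all tested compounds plus 3 SD, cut at about 24% in these data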;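 further: 0% = enzyme with DMSO and 100% = wells lacking PAFAH1B2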
# Target sequence (P68402 whole entry, looked up): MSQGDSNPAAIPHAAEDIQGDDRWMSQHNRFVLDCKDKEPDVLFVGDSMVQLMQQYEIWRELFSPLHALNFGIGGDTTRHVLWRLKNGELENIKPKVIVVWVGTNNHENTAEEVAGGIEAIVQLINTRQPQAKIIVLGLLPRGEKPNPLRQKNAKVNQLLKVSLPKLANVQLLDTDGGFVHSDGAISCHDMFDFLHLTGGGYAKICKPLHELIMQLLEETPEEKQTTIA
# pPAFAH inh: pPAFAH (human) enzyme inhibition; AID 463082; recombinant pPAFAH, FP-rhodamine probe fluorescence polarization; Q13093; inhibition, % at 3.39 µM; 1.5% of 330,000 active;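 active means inhibition above the mean inhibition across the screen plus 3 SD, cut at about 25% in these data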;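 further: inhibitors block binding of the rhodamine activity-based probe so polarization drops; 0% = enzyme with DMSO and 100% = wells lacking pPAFAH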
# Target sequence (Q13093 whole entry, looked up): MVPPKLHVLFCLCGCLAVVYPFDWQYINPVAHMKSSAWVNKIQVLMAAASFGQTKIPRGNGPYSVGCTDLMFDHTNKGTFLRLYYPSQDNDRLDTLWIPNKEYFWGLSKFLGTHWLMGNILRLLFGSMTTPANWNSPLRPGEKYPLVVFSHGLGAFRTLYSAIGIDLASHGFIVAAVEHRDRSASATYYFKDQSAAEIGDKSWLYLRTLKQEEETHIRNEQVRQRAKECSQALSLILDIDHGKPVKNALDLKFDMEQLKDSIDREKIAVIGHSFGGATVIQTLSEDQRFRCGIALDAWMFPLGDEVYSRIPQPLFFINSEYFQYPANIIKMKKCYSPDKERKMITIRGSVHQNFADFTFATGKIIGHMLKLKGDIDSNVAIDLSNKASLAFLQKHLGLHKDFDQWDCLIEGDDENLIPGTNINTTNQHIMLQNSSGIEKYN
# PAFAH1B3 FP inh: blocks human PAF acetylhydrolase 1B catalytic subunit 3 | recombinant PAFAH1B3, FP-rhodamine probe, fluorescence polarization | inhibition, % at 3.39 µM | 0.28% of 340,000 active;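 active means inhibition above the screen-wide average of all tested compounds plus 3 SD, cut at about 25% in these data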;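 further: 0% = enzyme with DMSO only and 100% = wells lacking PAFAH1B3 protein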
# PAFAH2 inh: PAFAH2 (human) inhibition. 0.99% of 340,000 active. inhibition, % at 3.39 µM. recombinant PAFAH2, FP-rhodamine activity probe, fluorescence polarization. Q99487. AID 492956;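 active means inhibition above the mean over all tested compounds plus 3 SD, cut at about 30% in these data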;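 further: inhibitors block probe labeling of enzyme so polarization drops; 0% = enzyme with DMSO and 100% = wells lacking PAFAH2 protein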
# An asterisk follows results filed as active; nt = no result given.
SMILES,Fam108B inh,PME-1 inh,PAFAH1B2 inh,pPAFAH inh,PAFAH1B3 FP inh,PAFAH2 inh
O=S(=O)(Nc1cccnc1)c1ccc(Cl)c(C(F)(F)F)c1,0.3,-1.6,25.8*,4.4,13.4,-4.3
Oc1ccc(NCc2cccs2)cc1,1.9,13.7,2.9,28.0*,7.7,-9.4
C=CCn1c(-c2cccn(Cc3ccccc3)c2=O)n[nH]c1=S,5.7,-10.3,6.6,-0.1,2.7,5.1
CCOc1cc2c(cc1O)C(=NO)CC1C2CCC2(C)C(O)CCC12 (centres undefined),nt,nt,0.6,nt,8.9,-3.7
CN(C)S(=O)(=O)c1cc(C(=O)Nc2ccccc2C(=O)NC2CC2)ccc1Cl,nt,-6.0,2.2,-5.9,-4.6,-2.6
CC(=O)c1ccc(NS(=O)(=O)c2ccc3c(c2)N(C(C)=O)CCO3)cc1,-2.0,5.0,1.5,0.9,-2.3,7.5
O=S(=O)(NC1C2CC3CC(C2)CC1C3)c1ccccc1 (centres undefined),nt,1.1,25.7*,1.7,4.7,7.6
Cc1cc(C)c(OCC(=O)OCC(=O)NCC2CCCCC2)c(C)c1,-1.9,1.8,4.0,30.8*,2.9,-6.4
CC(O)[C@H]1CNC(=O)C(=O)N1CCC12CC3CC(CC(C3)C1)C2 (some centres undefined),2.5,1.2,24.8*,0.0,10.5,13.3
CC(CN1c2ccccc2Sc2ccccc21)N(C)C (centres undefined),-2.3,3.8,7.7,7.3,3.0,13.2
CC(=O)c1ccc(OCCCC(=O)NCCc2ccccc2)cc1,-2.3,-6.1,3.0,-2.0,5.9,0.0
CC(C)(C)c1ccc(/C=C/C(=O)N2CCN(c3ncccn3)CC2)cc1,-2.0,2.7,5.7,31.6*,11.9,3.8
C=CCc1c(C)nc2c(-c3ccccc3)cnn2c1N1CCOCC1,nt,nt,0.8,nt,-0.3,3.5
O=S(=O)(Nc1ccccc1-c1ccccc1)c1ccccc1,nt,nt,26.1*,nt,7.2,6.0
COc1ccc([N+](=O)[O-])cc1N(CC(=O)NCCSc1ccccc1)S(C)(=O)=O,-1.7,3.0,21.0,0.5,12.7,2.6
Cc1occc1-c1nnc(SCC(=O)NC(=O)NC(C)C)n1N,1.2,-0.8,-9.2,0.4,-6.9,12.4
Oc1ccc(C23CC4CC(CC(C4)C2)C3)cc1O,-4.7,-1.9,61.1*,24.0,4.0,7.7
O=C(Nc1nnc(CCc2ccccc2)s1)c1ccc(F)cc1,2.7,0.1,4.3,-1.7,-2.6,1.1
CC(=O)C1C(c2ccc(F)c(F)c2)NC(=O)NC1(O)C(F)(F)F (centres undefined),7.2,-0.8,2.5,2.7,7.1,2.6
O=C(OCC(=O)N1CCN(C(=O)COC(=O)c2ccncc2)CC1)c1ccncc1,-4.2,-1.3,-1.7,27.3*,-5.3,-4.2
O=C(COC(=O)c1ccc(OC(F)F)cc1)NCCNC(=O)COC(=O)c1ccc(OC(F)F)cc1,-1.0,-3.4,3.3,-1.6,-3.2,-0.5
COc1cc(C(=O)NC(C)c2ccccc2)ccc1OCC(=O)N1CCOCC1 (centres undefined),nt,-9.9,-1.3,-0.3,-2.9,-2.0
O=[N+]([O-])c1cc2oc3c(c2c(C=NCc2ccncc2)c1O)CCCC3,nt,nt,8.4,nt,26.4*,37.3*
COC(=O)c1ccc(C2Nc3cccc4cccc(c34)N2)cc1,4.2,52.3*,-0.9,6.9,11.4,0.2
Fc1cc(F)c2nc(Nc3nc4cc5c(cc4s3)OCO5)sc2c1,13.2,48.6*,9.9,7.4,22.3,-19.2
SMILES,Fam108B inh,PME-1 inh,PAFAH1B2 inh,pPAFAH inh,PAFAH1B3 FP inh,PAFAH2 inh
CN(C)S(=O)(=O)c1cccc(NC(=O)c2ccc(N3CCOCC3)c([N+](=O)[O-])c2)c1,-3.4,10.0,1.6,1.7,7.8,-6.4
CC(=O)N1CCc2cc(S(=O)(=O)CCC(=O)Nc3c(C)n(C)n(-c4ccccc4)c3=O)ccc21,0.7,3.9,0.4,-4.3,4.5,0.5
Cc1ccc(S(=O)(=O)N2[C@@H](c3ccc(F)cc3)C(C(=O)O)=CC[C@H]2c2cccs2)cc1,-0.5,-1.4,29.7*,5.5,-8.2,0.2
O=C(/C=C/c1ccc(Cl)cc1)N1CCN(c2ccccn2)CC1,2.4,6.0,4.1,2.8,4.7,10.7
COc1ccc(OCC(=O)O/N=C(\N)Cc2cccs2)cc1,6.1,2.3,13.8,22.6,5.5,-6.8
COc1ccccc1NS(=O)(=O)c1cc(NC(=O)Cc2n[nH]c(=O)c3ccccc23)ccc1Cl,nt,nt,-5.1,-4.0,2.4,-5.3
Cc1nnsc1C(=O)N/N=C/c1ccccc1,-2.2,0.9,2.0,-4.0,0.4,1.0
O=C(CSc1ncn[nH]1)NCCc1ccc(Cl)cc1,1.7,0.4,30.7*,1.8,8.2,10.8
COCCCNC(=O)C(=O)NC1CCCCC1C (centres undefined),2.9,-5.1,4.2,25.9*,13.0,6.5
O=c1c2cc(Br)ccc2[nH]c(=S)n1Cc1ccccn1,-4.5,-3.6,2.8,-3.8,-2.5,6.1
Cc1ccc(S(=O)(=O)c2c(N)n(CCCN(C)C)c3nc4ccccc4nc23)cc1,1.1,-0.3,5.3,9.0,13.0,3.5
O=C(COC(=O)C12CC3CC(CC(Br)(C3)C1)C2)Nc1cccnc1Cl,0.8,-3.2,31.6*,0.1,3.5,6.2
CCOc1ccc2nc(N3CCCCCC3)sc2c1,-1.0,-3.1,3.2,9.3,-0.3,-1.9
Cc1cccc(NC(=S)NCCSc2ccc(Cl)cc2)c1,-5.1,-2.7,27.6*,3.9,-3.6,3.3
CC(C)C(NC(=O)c1ccc(F)cc1)C(=O)N1CCC1 (centres undefined),nt,-4.5,3.7,2.7,14.8,-3.0
Cc1ccc(NS(=O)(=O)c2ccc(C(=O)NCCCN3CCCC3=O)cc2)cc1C,1.2,1.9,1.2,30.9*,0.9,6.0
O=C(Cc1ccc(Cl)cc1)OCc1nnc(-c2ccccc2)o1,1.9,0.0,6.1,12.2,-4.4,-0.6
COc1ccc(C2NC(=O)c3ccccc3N2)cc1OC (centres undefined),0.7,1.5,0.5,-1.2,0.8,2.1
CCCCn1c(SCC(=O)N(CC)C2CCS(=O)(=O)C2)nc2cc(S(N)(=O)=O)ccc21 (centres undefined),-2.4,0.9,6.3,2.1,3.3,-2.1
CCOC(=O)c1c(NC(=O)CN2CCN(C(=O)c3ccco3)CC2)sc2c1CCCC2,5.2,1.0,6.6,33.6*,-7.7,5.7
O=C(CSc1ccc(F)cc1)NC(=O)NCc1ccccc1,2.2,3.1,28.0*,5.8,4.8,8.3
Cc1ccc(Oc2cc(NN3CCCCC3)c([N+](=O)[O-])cc2[N+](=O)[O-])c(Cl)c1,6.4,-4.2,6.9,5.5,3.0,0.8
O=C(OCC(=O)C12CC3CC(CC(C3)C1)C2)c1ccccn1,-3.4,6.9,24.7*,-3.7,3.6,0.5
O=C(C[C@H]1C/C=C\C[C@@H](Cc2ccc(F)cc2)C(=O)OC[C@H]2CCCN2C1=O)N[C@@H](CO)Cc1ccccc1,nt,nt,35.1*,6.6,2.2,-3.2
